# 697 NFkB inh = lowers PMA/ionomycin-induced NF-kB signal in 697 B cells. 697 B-cell NF-kB luciferase reporter, 16 h. 330,000 tested, 0.33% active. inhibition, % at 4 µM; in the data active = inhibition above about 35%
# Mdm2 MdmX PPI = inhibitors of human Mdm2/MdmX interaction. O15151+Q00987. SaOS-2 split-luciferase Mdm2/MdmX complementation, luminescence. inhibition, % at 8 µM. 330,000 tested, 3% active. AID 485346;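 active = inhibition of at least 50% at 8 µM in the primary screen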
# Target sequence (O15151 whole entry, looked up): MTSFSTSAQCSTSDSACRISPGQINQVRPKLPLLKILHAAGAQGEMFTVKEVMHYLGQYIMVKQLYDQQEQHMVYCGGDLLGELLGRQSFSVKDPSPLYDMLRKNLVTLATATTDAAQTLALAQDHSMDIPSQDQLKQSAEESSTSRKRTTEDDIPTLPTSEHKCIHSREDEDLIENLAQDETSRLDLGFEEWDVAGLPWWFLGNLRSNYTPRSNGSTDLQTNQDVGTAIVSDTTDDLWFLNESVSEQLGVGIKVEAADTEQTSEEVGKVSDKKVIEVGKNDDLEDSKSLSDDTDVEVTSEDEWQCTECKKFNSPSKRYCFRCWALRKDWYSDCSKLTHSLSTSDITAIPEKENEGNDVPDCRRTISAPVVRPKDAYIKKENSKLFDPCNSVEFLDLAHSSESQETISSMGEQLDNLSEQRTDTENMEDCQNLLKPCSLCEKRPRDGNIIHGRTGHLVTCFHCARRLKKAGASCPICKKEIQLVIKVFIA
# Target sequence (Q00987 whole entry, looked up): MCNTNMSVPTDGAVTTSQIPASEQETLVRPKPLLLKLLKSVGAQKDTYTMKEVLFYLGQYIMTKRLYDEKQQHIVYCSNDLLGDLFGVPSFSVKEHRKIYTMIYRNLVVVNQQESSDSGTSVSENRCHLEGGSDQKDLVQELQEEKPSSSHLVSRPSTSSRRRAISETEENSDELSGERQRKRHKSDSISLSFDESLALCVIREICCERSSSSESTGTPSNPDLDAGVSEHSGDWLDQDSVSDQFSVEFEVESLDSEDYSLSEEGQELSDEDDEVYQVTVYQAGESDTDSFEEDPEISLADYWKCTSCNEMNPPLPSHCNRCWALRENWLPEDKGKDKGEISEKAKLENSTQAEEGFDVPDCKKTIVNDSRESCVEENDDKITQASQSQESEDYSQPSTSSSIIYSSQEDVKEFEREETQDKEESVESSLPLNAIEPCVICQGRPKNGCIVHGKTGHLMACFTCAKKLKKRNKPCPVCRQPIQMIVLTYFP
# Jurkat NFkB inh = inhibitors of the PMA/ionomycin-induced NF-kB reporter in Jurkat cells. PMA/ionomycin-induced NF-kB luciferase reporter, luminescence. inhibition, % at 4 µM. 330,000 tested, 0.53% active. AID 435003; in the data active = inhibition above about 50%
# Gli-Sufu block = antagonists of Gli-Sufu signaling. Sufu-KO-LIGHT fibroblasts, Gli luciferase reporter luminescence. 340,000 tested, 0.74% active. inhibition, % at 5 µM. AID 588413;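 active = inhibition above about 55%, limit read from the data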;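 note: 0% = DMSO-treated cells and 100% = wells with medium but no cells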
# Beta apoptosis = blocks beta cell apoptosis; INS-1E cytokine-induced death, ATP luminescence, 48 h; percent of positive-control rescue, neutral wells zero; 300,000 tested, 0.8% active; protection from apoptosis, % (no concentration beside the values);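 active = Every replicate reaches about 75%, or at least half do and their mean reaches it too, limit read from the data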;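 note: 0% = cytokine-treated negative control wells and 100% = positive control rescue; higher means more ATP so stronger rescue from cytokine killing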
# Mdm2-MdmX conf = confirmation of human Mdm2/MdmX interaction inhibitors | shares compounds with Mdm2 MdmX PPI | Mdm2-MdmX binding, luminescent assay | inhibition, % at 8 µM | 10,000 tested, 55% active | AID 489028; in the data active = inhibition above about 40%
# Full FLuc ctr = counter-screen for Mdm2/MdmX inhibitors: full-length luciferase; shares compounds with Mdm2 MdmX PPI; SaOS-2 full-length luciferase counterscreen, luminescence; inhibition, % at 8 µM; 6,200 tested, 77% active; AID 504607;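 active = mean inhibition at 8 µM reaching about 37%, which flags the compound as non-specific, limit read from the data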;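 note: p53-null SaOS-2 cells with luciferase driven by a doxycycline-inducible promoter; compound on cells about two nights before reading with doxycycline added after day one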
# * = called active by the depositor; x = not tested or not shown. A selection: hits, their analogues and other compounds. The true share with any hit is near 4%.
SMILES,697 NFkB inh,Mdm2 MdmX PPI,Jurkat NFkB inh,Gli-Sufu block,Beta apoptosis,Mdm2-MdmX conf,Full FLuc ctr
CC(C)(O)[C@H]1O[C@H]2CC[C@@]3(C)[C@@](O)(CC[C@H]4Cc5c([nH]c6ccccc56)[C@@]43C)C2=CC1=O,-31,62*,10,-18,4,50*,77*
COc1ccc(C(CNC(=O)c2ccc3c(c2)CCC3)N(C)C)cc1 (configuration not stated),-2,-8,-9,5,-10,x,x
O=C(c1ccco1)C12CN3CN(CN(C3)C1)C2,33,-8,0,0,-1,x,x
COP(=O)(OC)C(O)C(Cl)(Cl)Cl (configuration not stated),16,-15,-2,x,-4,x,x
COc1cc2c3cc1Oc1c(OC)c(OC)cc4c1[C@H](Cc1ccc(cc1)Oc1cc(ccc1O)C[C@H]3N(C)CC2)N(C)CC4,-3,97*,14,18,17,57*,30
Cc1ccc(-c2nc3ccccc3c(=O)n2-c2nccs2)cc1,-9,11,1,1,-13,x,x
FC(F)(F)c1ccc2c(c1)N(CCCN1CCN(CCCl)CC1)c1ccccc1S2,-17,61*,-11,-11,4,23,x
C=CCN1CC[C@]23c4c5ccc(O)c4OC2C(=O)CC[C@@]3(O)C1C5 (some centres not stated),0,-16,13,-1,-3,x,x
COc1ccc(-n2c(O)c(C=Nc3c(C)n(C)n(-c4ccccc4)c3=O)c(=O)[nH]c2=O)cc1,22,22,-7,-4,2,x,x
CN1[C@@H]2CC[C@H]1CC(OC1c3ccccc3CCc3ccccc31)C2 (some centres not stated),-20,71*,-3,32,x,32,70*
c1ccc2c(c1)[nH]c1cnccc12,7,16,4,-2,-4,x,x
CC(=O)O[C@@]12CO[C@@H]1C[C@H](OC1OCC(O)C(O)C1O)[C@@]1(C)C(=O)[C@H](O)C3=C(C)[C@@H](OC(=O)[C@H](O)[C@@H](NC(=O)c4ccccc4)c4ccccc4)C[C@@](O)([C@@H](OC(=O)c4ccccc4)C12)C3(C)C (some centres not stated),-44,53*,48,-10,11,39,59*
Cc1c2ccncc2c(C)c2c1[nH]c1ccccc12,-240,98*,-17,7,119*,92*,2
CC12CCC3C(CC=C4CC(O)CCC43C)C1C/C(=C\c1cccc(F)c1)C2=O (configuration not stated),1,60*,22,8,3,20,x
CC1CCCC(C)N1/N=C/c1c[nH]c2ccc(Br)cc12 (configuration not stated),-2,52*,13,2,4,27,x
C=C1C(=O)O[C@@H]2C[C@@H](C)[C@H]3C=CC(=O)[C@]3(O)C[C@@H]12,-177,58*,30,-3,2,-8,x
COc1cc2c3cc1Oc1cc(ccc1O)C[C@@H]1c4c(cc(OC)c(O)c4Oc4ccc(cc4)C[C@H]3N(C)CC2)CCN1C,-14,92*,5,15,1,76*,50*
CCCCCC(=O)N[C@@H](c1ccccc1)[C@@H](O)C(=O)O[C@H]1C[C@@]2(O)[C@@H](OC(=O)c3ccccc3)C3[C@](C)(C(=O)[C@H](O)C(=C1C)C2(C)C)[C@@H](OC1OCC(O)C(O)C1O)C[C@H]1OC[C@@]31OC(C)=O (some centres not stated),-20,57*,41,-6,7,60*,52*
CC/C(=C\C=C\[C@@H]1C=C[C@@H]2CCC[C@H]2[C@@H]1C(=O)c1ccc[nH]1)[C@@H]1O[C@@H]([C@@H](C)C(=O)O)CC[C@@H]1C,-47,84*,-10,18,35,74*,37*
Cc1ccccc1-n1c(/C=C/c2ccccn2)nc2ccccc2c1=O,32,58*,8,6,-2,35,67*
N=C1c2ccccc2CN1c1ccc(F)c([N+](=O)[O-])c1,29,53*,16,13,3,30,x
COc1ccc2c3c1OC1C(=O)CC[C@@]4(O)[C@@H](C2)N(C)CC[C@]314 (some centres not stated),-9,67*,2,-16,x,53*,21
O=c1c2ccccc2nc(/C=C/c2ccc(O)cc2)n1-c1ccccc1O,13,39,6,0,3,x,x
CCOP(=O)(OCC)C1(O)C(=O)Nc2ccccc21 (configuration not stated),3,-16,7,-10,9,x,x
COc1cc2c(c(OC)c1OC)-c1ccc(O)c(=O)cc1[C@@H](NC(C)=O)CC2,0,50,-11,1,-5,x,x
SMILES,697 NFkB inh,Mdm2 MdmX PPI,Jurkat NFkB inh,Gli-Sufu block,Beta apoptosis,Mdm2-MdmX conf,Full FLuc ctr
COC(=O)C1=C(c2ccc(Cl)c(C(F)(F)F)c2)C[C@@H]2CC[C@H]1N2C(=O)N1CCC(O)(c2ccc(Cl)cc2)CC1,6,88*,4,5,5,16,x
C[N+]12CCC(CC1)C(C(O)(c1cccc(Cl)c1)c1cccc(Cl)c1)C2 (configuration not stated),-20,3,-14,8,-2,x,x
CCc1ccc(-n2c(O)c(C(C)=O)c(=O)[nH]c2=O)cc1 (tested in a mixture with another compound),-7,33,-11,7,-6,x,x
O=C1N(CN2CCOCC2)c2ccccc2C1(O)c1c[nH]c2ccccc12 (configuration not stated),16,16,3,0,-15,x,x
Cc1ccc(C(O)(c2ccc(C)c(C)c2)C2CN3CCC2CC3)cc1C (configuration not stated),6,61*,27,12,16,44*,74*
CCOC(=O)[C@@H]1[C@H]2COc3ccc(Br)cc3[C@H]2N2C(=O)N(c3cccc(C)c3)C(=O)[C@]12C,7,-11,39,2,-8,x,x
CSc1nc(N)c(N=Nc2ccc([As](=O)(O)O)cc2)c(=O)[nH]1,4,24,-9,16,36,x,x
COC(=O)C1=C(c2ccc(Cl)c(C(F)(F)F)c2)C[C@@H]2CC[C@H]1N2C(=O)N1CCCC1,10,-5,4,6,3,x,x
COc1cc(/C=C/c2nc3ccccc3c(=O)n2-c2cccc(O)c2)ccc1O,26,42,-1,14,9,x,x
O=c1c2ccccc2nc(/C=C/c2ccc(F)cc2)n1-c1ccccn1,2,40,9,1,-4,x,x
Cc1ccccc1C(O)(Cc1ccccc1)C1CN2CCC1CC2 (configuration not stated),3,54*,3,13,-16,61*,69*

# High-throughput results as filed in PubChem BioAssay.
